From PubChem BioAssay
Shiga toxin inh: inhibitors of Shiga toxin in Vero cells | 9.2% of 290,000 active | Vero cells, Shiga toxin protein synthesis inhibition reporter | AID 2315 | inhibition, % at 38.7 µM; in the data active = inhibition mostly above about 28%, no sharp cut-off; inactive = mostly below about 43%; also: 0% is about no effect
Lassa entry inh: Lassa virus entry inhibition; Potency, µM (doses to about 37.9 µM), for the others: top-dose activity change, negative = inhibition, usual class: inhibitors; AID 540256; Lassa virus pseudotype entry inhibition, cell reporter; 1.2% of 300,000 active; calls by dose curve; tested in HEK293 cells; also: potency is read from the fitted curve at half-maximal effect; % is scaled to controls: 0 for no effect and ±100 for the full control effect; nearly all actives have a fitted effect of over 50% in size
Marburg entry inh: blocks Marburg virus binding to or entry into cells. 1.8% of 300,000 active. Potency, µM (titrated, usually from 37.8 µM), without a hit: top-dose activity change, negative = inhibition, actives largely listed as inhibitors. Marburg virus pseudotyped entry inhibition, cell reporter. AID 540276; calls by dose curve; tested in HEK293 cells; also: potency is read from the fitted curve at half-maximal effect; % is scaled to controls: 0 for no effect and ±100 for the full control effect
CHX counter: counter-screen hit for Shiga toxin inhibitors, cycloheximide; cell reporter, cycloheximide protein synthesis inhibition counterscreen; max response, %; 12% of 300,000 active; AID 2314; in the data active = max response mostly above about 13%, no sharp cut-off; inactive = mostly below about 14%; also: read at 38.3 µM for the half of the compounds with a filed dose; 0% is about no effect
Starred values were filed as active, the others as inactive; ? = inconclusive; / = not tested or not shown; + = active, no number; [ ] = remark or other dose. An excerpt weighted towards active compounds, which were near 12% of everything screened.

SMILES	Shiga toxin inh	Lassa entry inh	Marburg entry inh	CHX counter
CN(Cc1ccon1)Cc1cn[nH]c1-c1ccc(-c2ccccc2)cc1	24	?	-1%[46.1 µM]	30*
Cn1nnnc1SCc1ccc(C(=O)Nc2ccccc2F)cc1	45*	-9%	6%	32*
COc1ccc(CN(C)C(=O)/C=C/c2ccc(S(=O)(=O)N3CCCCCC3)cc2)cc1	/	5µM*	?	/
O=[N+]([O-])c1cc(S(=O)(=O)NCCCN2CCOCC2)ccc1Cl	-7	?	?	1
C=CCn1c2ccccc2c(=O)c2cc(C#CC3(O)CCCCC3)ccc21	55*	/	/	44*
Cc1ccc2nc(NC(=O)CCn3c(=O)sc4ccccc43)sc2c1	11	/	/	1
O=c1c(-c2c(O)cc(O)c3c(=O)cc(-c4ccc(O)cc4)oc23)c(-c2ccc(O)cc2)oc2cc(O)cc(O)c12	-6	/	/	-3
CC(=O)c1ccc(Oc2cc(C)nc(N3CCOCC3)n2)cc1	20	1%	1%	13*
C/C(=N/NC(=O)CCc1ccccc1)c1ccc2c(c1)OCO2	-2	?	?	9
CC(=O)c1ccc(N2CCN(C(=O)Nc3ccc(C(C)C)cc3)CC2)cc1	38	?	3.2µM*	8
COc1cc(OC)cc(C2=Nn3c(nnc3-c3cccc(OC)c3)SC2)c1	-2	/	/	1
CNS(=O)(=O)c1ccc2nc(NC(=O)/C=C/c3ccco3)sc2c1	26	-16%[46.1 µM]	-24%[46.1 µM]	13
COC(=O)Cc1ccc(NC(=S)NNC(=O)C2CC2)cc1	-23	?	-1%[46.1 µM]	-4
Clc1ccc(CSc2nnc3ccccn23)c(Cl)c1	40*	12%	25%	60*
C/C(=N\NC(=O)COc1ccc(C)cc1C(C)C)c1ccc(-n2ccnc2)cc1	26	?	-1%	17*
CN(C)c1ccc(NC(=O)CSc2nnc(-c3cnccn3)n2C)cc1	37	/	/	13*
CCSc1nnc(NC(=O)/C=C/c2ccco2)s1	117*	/	/	30*
CCC(C)(C)C1CCC(=NNc2nc3ccccc3[nH]2)CC1 (stereo not drawn)	81*	8.2µM*	?	36*
Cc1cccc(C)c1NC(=O)C1=C(O)c2ccccc2N(C)S1(=O)=O	-2	2%	?	2
CC(C)NC(=O)c1ccc2c3n(nc2c1)-c1ccccc1CO3	30	/	/	22*
CCN(CC)S(=O)(=O)c1ccc(C(=O)Nc2ccc(C(F)(F)F)n(C)c2=O)cc1	51	9%	18%[46.1 µM]	-6
c1ccc2cc(OCCCn3ccnc3)ccc2c1	17	?	3%[46.1 µM]	17*
CC1(C)CC(=O)c2c(O)cc(OCC(=O)N3CCN(c4ccccc4)CC3)cc2O1	2	/	/	-4
O=C(COc1ccccc1Cl)Nc1ccccc1C(=O)N1CCCCC1	85*	1%	4%	43*
N#Cc1ccccc1CSc1nnc2ccc3ccccc3n12	/	1%[46.1 µM]	13%[46.1 µM]	/
SMILES	Shiga toxin inh	Lassa entry inh	Marburg entry inh	CHX counter
O=C(CSc1nc2ccccc2c(=O)n1-c1ccc(F)cc1)NC1CCS(=O)(=O)C1 (stereo not drawn)	/	7%	?	/
CC(CN1CCOCC1)OC(=O)c1cccc(Br)c1 (stereo not drawn)	21	19%	5%[46.1 µM]	-2
COc1ccc(CCNc2ncnc3sccc23)cc1OC	31	?	?	18
Cc1ccccc1Cn1cc(S(=O)(=O)c2ccc(C(C)C)cc2)c(=O)c2cc3c(cc21)OCO3	/	14%	-8%[46.1 µM]	/
COc1ccccc1/C=C1\SC(N2CCC(C)CC2)=NC1=O	57*	/	/	26*
CC1=C(C(=O)Nc2ccccc2)C(C(C)C)n2nc(SCc3ccccc3C)nc2N1 (stereo not drawn)	/	-4%[46.1 µM]	0%[46.1 µM]	/
Cc1ccccc1NC(=O)NCc1ccc2c(c1)OCO2	10	7%	21%	11
COc1ccc(NC(=O)c2ccccc2NC(=O)c2ccccc2)cc1	-4	/	/	13
CNC(=O)c1[nH]nc2c1CCc1cc(OC)ccc1-2	87*	?	?	57*
Fc1ccc(-c2nnn(Cc3ccccc3Cl)n2)cc1	99*	?	?	36*
CCCCOc1cccc(C(=O)Nc2sc3c(c2C(=O)OCC)CCCC3)c1	/	-6%[46.1 µM]	/	/
CCCCCCCCC(=O)N/N=C/c1ccccn1	-7	?	0%	-3
Cn1ncc([N+](=O)[O-])c1C(=O)Nc1ccc(-c2ccccc2)cc1	/	?	3%[46.1 µM]	13*
CCc1nc2c(sc3nc4c(cc32)COC(C)(C)C4)c(=O)n1CCN(CC)CC	16	/	/	-2
COc1ccc(-c2ccc(SC)nn2)cc1	-5	3.5µM*	?	-3
O=C(Cc1ccccc1[N+](=O)[O-])Nc1ccccc1C(=O)N1CCOCC1	-6	10µM*	18%[46.1 µM]	-4
